HT1080-NT tox: kills 2HG-producing HT-1080-NT fibrosarcoma cells | HT-1080-NT fibrosarcoma viability, CellTiter-Glo ATP luminescence, 48 h | 1.6% of 360,000 active | Potency, µM (series often up to 46.1 µM), without a hit: at the top dose activity, negative = less viability, most hits filed as cytotoxic | AID 686970;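 note: NT is the 2HG producing partner of a matched IDH1 knockdown line; 0% = DMSO-treated cells and -100% = media-only wells without cells; nearly all actives have a fitted effect of over 55% in size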
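Toxicity toward the 2HG-producing NT line was scored as %Activity, normalised to DMSO and no-cell wells, from CellTiter-Glo luminescence after 48 hours' treatment.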
KB-V1 cytotox: kills drug-selected multidrug resistant KB-V1 cells; Potency, µM (doses to about 46.1 µM), actives largely listed as cytotoxic; 3.4% of 400,000 active; KB-V1 MDR cells viability, CellTiter-Glo, 72 h; note: % is set by controls: 0 for no effect and ±100 for the full control effect; nearly all actives have a fitted effect of over 60% in size
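KB-V1 MDR subline cells in DMEM (phenol-red free, 10% FBS) exposed to compounds in qHTS concentration series for 72 h at 37 degrees C. Viability read by CellTiter-Glo luminescence; concentration-effect curves fitted after normalization and correction.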
HT1080 IDH1KD tx: HT-1080 IDH1 knockdown cell toxicity (counter line). HT-1080 IDH1 knockdown viability, ATP luminescence, 48 h. Potency, µM (titrated, usually from 46.1 µM), without a hit: at the highest dose activity, negative = toxicity, actives largely listed as cytotoxic. AID 686971. 2% of 360,000 active;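 note: 0% = DMSO wells and -100% = cell-free medium wells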
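In this qHTS, HT-1080 cells depleted of IDH1 are exposed for 48 h at 37 °C to compound titrations. Toxicity is scored from CellTiter-Glo luminescence, with DMSO as full viability and medium alone as none.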
HepG2 viability: HepG2 cytotoxicity, counter-screen for TGF-b inhibitors; 0.76% of 410,000 active; Potency, µM (titrated, usually from 46.1 µM), for inactives: at the highest dose activity change, negative = cytotoxicity, most hits filed as cytotoxic; AID 588856; HepG2 CAGA-GFP viability, ATP luminescence, 18 h
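HepG2 CAGA-GFP cells (1000/well, DMEM with 1% FBS) received compound, then TGF-beta at 500 pg/mL final, and were incubated 18 hours at 37 degrees C. Viability was read by CellTiter-Glo luminescence. Media-only wells were set as complete cell-killing and DMSO as no toxicity.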
TGFb inhibitor: TGF-b pathway inhibition. HepG2 CAGA-GFP TGF-b/SMAD3 reporter, GFP fluorescence, 18 h; TGF-beta stimulated, 500 pg/mL final. Potency, µM (titrated, usually from 46.1 µM), inactives show top-dose activity, negative = inhibition, most hits filed as inhibitors. 1.2% of 410,000 active; note: % is set by controls: 0 for no effect and ±100 for the full control effect; nearly all actives have a fitted effect of over 65% in size
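Inhibition was scored as loss of TGF-beta-induced (500 pg/mL final, 18 hours, 37 degrees C) GFP in HEPG2 cells carrying a CAGA-GFP reporter, in DMEM with 1% FBS. Well GFP was summed per cell; Activity was normalised to unstimulated and stimulated DMSO wells, then concentration-response fitting.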
KB-3-1 cytotox: KB-3-1 parental cell cytotoxicity; KB-3-1 viability, CellTiter-Glo ATP luminescence, 72 h; 1.4% of 400,000 active; Potency, µM (highest dose often 46.1 µM), actives largely listed as cytotoxic; note: % is set by controls: 0 for no effect and ±100 for the full control effect; nearly all actives have a fitted effect of over 60% in size
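Multi-concentration cytotoxicity screen in KB-3-1 cells grown in DMEM lacking phenol red with 10% FBS. After 72 h at 37 °C with compound, ATP-dependent luminescence was recorded.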
The depositor's hits bear a star; ! = a repeat was not active. Only some compounds are listed: those with a hit (about 6.6% of all), similar ones and a draw of the others. Calls come from the whole dose curve; as a rule, active = well fitted curve in the direction sought with a large enough effect; inconclusive = small, poorly fitted or top-dose-only effect, or another doubt; inactive = no such curve, though single readings can be large; an effect the other way counts as inactive or inconclusive. Potency is the fitted concentration of half-maximal effect.

For S=c1nc(-c2cc(Cl)ccc2Cl)[nH][nH]1 the results were HT1080-NT tox -21.8%, KB-V1 cytotox inactive, HT1080 IDH1KD tx 4.8%, HepG2 viability -1.1%, TGFb inhibitor 1.3% and KB-3-1 cytotox inactive.
Screening O=C1CCN(CCc2ccccc2)CCN1[C@H](COc1ccccc1)c1ccccc1 returned HT1080-NT tox -2.6%, KB-V1 cytotox inconclusive, HT1080 IDH1KD tx -9.7%, HepG2 viability -27.2%, TGFb inhibitor 10µM* and KB-3-1 cytotox inactive.
`CCOC(=O)c1c2c3c(cccc3n(C)c1=O)C(=O)c1ccccc1-2` gave HT1080-NT tox -19.4%, KB-V1 cytotox 20.6µM*, HT1080 IDH1KD tx -19.6%, HepG2 viability -6.0%, TGFb inhibitor 1.9% and KB-3-1 cytotox inconclusive.
For CC(C)(C)OC(=O)N1CCCC(C(=O)Nc2ccc(C(=O)N3CCOCC3)cc2)C1 (centres undefined) the results were HT1080-NT tox 4.6%, KB-V1 cytotox inconclusive, HT1080 IDH1KD tx 4.3%, HepG2 viability 3.2%, TGFb inhibitor -18.1% and KB-3-1 cytotox inactive.
CCOc1ccc(CN2C(=O)c3ccccc3Sc3ccc(C(=O)OC)cc32)cc1 was read as HepG2 viability 4.6% and TGFb inhibitor 5.0%.
`C[C@H]1CN([C@@H](C)CO)C(=O)c2cccc(NC(=O)Nc3ccc(C(F)(F)F)cc3)c2O[C@@H]1CN(C)Cc1ccc(Cl)c(Cl)c1` gave HT1080-NT tox inconclusive, KB-V1 cytotox inconclusive, HT1080 IDH1KD tx inconclusive, HepG2 viability 12.6µM*, TGFb inhibitor inconclusive and KB-3-1 cytotox inconclusive.
Screening Cc1nnc(NC(=O)c2nc(S(=O)(=O)Cc3ccccc3)ncc2Cl)s1 returned HT1080-NT tox 14.6µM*, KB-V1 cytotox inconclusive, HT1080 IDH1KD tx 20.6µM*, HepG2 viability -129.5%, TGFb inhibitor inconclusive and KB-3-1 cytotox 10.3µM*!.
Cc1ccc2nc(NC(=O)C3CCN(S(=O)(=O)c4cccs4)CC3)sc2c1 was read as HT1080-NT tox inconclusive, KB-V1 cytotox 4.61µM*, HT1080 IDH1KD tx inconclusive, HepG2 viability -9.7%, TGFb inhibitor 21.8% and KB-3-1 cytotox inconclusive.
`CCOC(=O)c1cc(-c2ccc(C)cc2)n(CCC(=O)Nc2nc3c(C)cccc3s2)c1C` gave KB-V1 cytotox inactive, HepG2 viability -16.3%, TGFb inhibitor inconclusive and KB-3-1 cytotox inactive.
Screening Cc1cccc(Oc2ccc(Cl)cc2N)c1 returned HT1080-NT tox -13.9%, KB-V1 cytotox inactive, HT1080 IDH1KD tx -17.2%, HepG2 viability 20µM*, TGFb inhibitor -32.1% and KB-3-1 cytotox inconclusive.
`Cc1ccc(OCC(=O)N(Cc2ccc(N(C)C)cc2)CC2CCCO2)cc1C` (centres undefined) gave HepG2 viability -31.5% and TGFb inhibitor -20.6%.
COc1ccc(O)c(/C=N/NC(=O)c2ccc(N3CCCC3=O)cc2)c1 was read as HT1080-NT tox inconclusive, KB-V1 cytotox inactive, HT1080 IDH1KD tx 23.1µM*, HepG2 viability -28.4%, TGFb inhibitor 6.5% and KB-3-1 cytotox inconclusive.
`CNS(=O)(=O)c1cn(CC(=O)N2CCN(c3cc(C)ccc3C)CC2)cc1S(=O)(=O)NC` gave KB-V1 cytotox inactive, HepG2 viability 5.9%, TGFb inhibitor 0.0% and KB-3-1 cytotox inactive.
For CN(CCOc1ccc(Br)cc1)CC(O)COc1ccc(C#N)cc1 (centres undefined) the results were HT1080-NT tox 20.6µM*, KB-V1 cytotox inactive, HT1080 IDH1KD tx inconclusive, HepG2 viability -39.6%, TGFb inhibitor inconclusive and KB-3-1 cytotox inconclusive.
`CCCCCC(=O)N1C[C@@H](O)[C@H](n2cc(-c3ccc(F)cc3)nn2)C[C@@H]1c1ccccc1` gave HT1080-NT tox -17.4%, KB-V1 cytotox inactive, HT1080 IDH1KD tx -17.1%, HepG2 viability -26.2%, TGFb inhibitor -24.1% and KB-3-1 cytotox inconclusive.
For N#CCCn1cc(C=C(C#N)C#N)c(-c2ccc(-c3ccccc3)cc2)n1 the results were HT1080-NT tox 11.2%, KB-V1 cytotox 20.6µM*, HT1080 IDH1KD tx 0.2%, HepG2 viability -4.4%, TGFb inhibitor -12.6% and KB-3-1 cytotox inconclusive.
Screening C[C@H](CO)N1C[C@H](C)[C@@H](CN(C)C(=O)Nc2ccc(C(F)(F)F)cc2)Oc2c(NC(=O)Nc3ccccc3)cccc2C1=O returned HT1080-NT tox inconclusive, KB-V1 cytotox inactive, HT1080 IDH1KD tx -23.1%, HepG2 viability -43.7%, TGFb inhibitor inconclusive and KB-3-1 cytotox inconclusive.
For COc1ccc(-c2noc(CCCC(=O)NCC3CCCO3)n2)cc1 (centres undefined) the results were HT1080-NT tox -8.9%, KB-V1 cytotox inactive, HT1080 IDH1KD tx -11.6%, HepG2 viability -12.4%, TGFb inhibitor -28.9% and KB-3-1 cytotox inactive.
`CCCn1c(=N)c(C(=O)NCC2CCCO2)cc2c(=O)n3cccc(C)c3nc21` (centres undefined) gave HT1080-NT tox inconclusive, KB-V1 cytotox inactive, HT1080 IDH1KD tx -2.9%, HepG2 viability -34.9%, TGFb inhibitor 0.0% and KB-3-1 cytotox 20.6µM*.
CC(=O)Nc1ccc(/C=C/c2nc3ccccc3s2)cc1 was read as KB-V1 cytotox inactive, HepG2 viability -33.0%, TGFb inhibitor -21.0% and KB-3-1 cytotox inactive.
CC(C)CC(N)c1csc(NC(=O)c2cc(C(C)(C)C)nn2Cc2ccccc2)n1 (centres undefined) was read as HT1080-NT tox 11.6µM*, KB-V1 cytotox 18.4µM*, HT1080 IDH1KD tx 16.4µM*, HepG2 viability 11.2µM*, TGFb inhibitor inconclusive and KB-3-1 cytotox inconclusive.
NS(=O)(=O)c1ccc(N/N=C/c2cn(-c3ccccc3)nc2-c2cccs2)c([N+](=O)[O-])c1 was read as HT1080-NT tox inconclusive, KB-V1 cytotox inactive, HT1080 IDH1KD tx 7.31µM*, HepG2 viability -61.3%, TGFb inhibitor inconclusive and KB-3-1 cytotox inconclusive.
COc1cc(C2Nc3ccc4ncccc4c3C3=C2C(=O)CCC3)ccc1O (centres undefined) was read as HT1080-NT tox inconclusive, KB-V1 cytotox inactive, HT1080 IDH1KD tx 5.8µM*, HepG2 viability -10.8%, TGFb inhibitor 5.4% and KB-3-1 cytotox 3.26µM*.
COc1cc(C(=O)Nc2ccc3oc(-c4cccnc4)nc3c2)cc(OC)c1OC was read as HT1080-NT tox -3.5%, KB-V1 cytotox 14.6µM*, HT1080 IDH1KD tx 13.8%, HepG2 viability 28.6%, TGFb inhibitor 0.2% and KB-3-1 cytotox inactive.
Screening COc1ccc(OC)c(C2CC(=O)N(c3cccc(C)c3)C3=C2C(=O)OC3)c1 (centres undefined) returned KB-V1 cytotox inactive, HepG2 viability -1.8%, TGFb inhibitor 1.8% and KB-3-1 cytotox inactive.
For O=S(=O)(Nc1ccc(O)c(Sc2nc3ccccc3s2)c1)c1ccc(F)cc1 the results were HT1080-NT tox -24.6%, KB-V1 cytotox inactive, HT1080 IDH1KD tx inconclusive, HepG2 viability -30.4%, TGFb inhibitor inconclusive and KB-3-1 cytotox inactive.
